Results taken from the supplement of paper PMC6555819.

Legend:
Experiment in all cases: PBM binding z-score (relative to random genomic background probes); higher = stronger binding; sequences stand for … in GC…GCGATTGACAGCGTAGAATGAAGG
[1] = system: FXR:RXRa (NR concentration 270 nM, RXRa partner concentration 90 nM)
Summary of the method: (§1)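 Regression normalization was applied to scanned fluorescence from custom Agilent 4×180K protein-binding microarrays. Before scanning, arrays were incubated 1 h with ligand-free nuclear receptor dimers, and binding was detected with antibodies against each partner (one per run). Binding z-scores use the random background probes as reference.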

[2] = system: LXRa:RXRa (NR concentration 270 nM, RXRa partner concentration 90 nM)
Summary of the method: as §1

[3] = system: LXRa homodimer (NR concentration 270 nM)
Summary of the method: as §1

[4] = system: LXRb:RXRa (NR concentration 270 nM, RXRa partner concentration 90 nM)
Summary of the method: as §1

[5] = system: LXRb homodimer (NR concentration 270 nM)
Summary of the method: as §1

[6] = system: PPARa:RXRa (NR concentration 270 nM, RXRa partner concentration 90 nM)
Summary of the method: as §1

[7] = system: PPARg:RXRa (NR concentration 180 nM, RXRa partner concentration 90 nM)
Summary of the method: as §1

[8] = system: PPARg:RXRa 270nM:90nM, anti-RXR (NR concentration 270 nM, RXRa partner concentration 90 nM)
Summary of the method: as §1

[9] = system: PPARg:RXRa 30nM:10nM, anti-RXR (NR concentration 30 nM, RXRa partner concentration 10 nM)
Summary of the method: as §1

[10] = system: PPARg:RXRa 90nM:30nM, anti-RXR (NR concentration 90 nM, RXRa partner concentration 30 nM)
Summary of the method: as §1

Row | Sequence | PBM binding z-score [1] | PBM binding z-score [2] | PBM binding z-score [3] | PBM binding z-score [4] | PBM binding z-score [5] | PBM binding z-score [6] | PBM binding z-score [7] | PBM binding z-score [8] | PBM binding z-score [9] | PBM binding z-score [10]
1 | ATCGAAAGGCCGACGAGGTGAGTATACACCGTTT | 0.135 | -0.127 | -0.565 | -0.439 | -0.414 | -0.0782 | 0.686 | -0.414 | -0.0742 | -0.119
2 | ATGTCTAGGTAAAAGTTCAGTGAATCCCGAGGAT | 0.745 | 1.33 | 1.16 | 0.843 | 0.542 | 3.76 | 7.03 | 6.9 | 5.57 | 7.4
3 | TAGCCTAGGTCATTGGGCCAGTATTGTACGCATC | 4.48 | 3.6 | 0.903 | 2.28 | 0.642 | 3.66 | 3.19 | 3.33 | 1.04 | 2.35
4 | CGAATGAGGGCATGAGTTGATAGCAAATGCCGAT | 0.504 | 0.377 | -0.461 | 0.209 | -0.511 | 1.7 | 1.92 | 1.99 | 0.599 | 1.49
5 | TCTAGAAGGCCAGAGGGTCACTCAAGAGGTACGG | 1.32 | 1.11 | -0.432 | 1.28 | -0.671 | 2.5 | 1.33 | 2.98 | 3.24 | 3.02
6 | ATATCTAGGTAAGACTCAGTTCAGTGAAGAACGC | 0.211 | 0.372 | 0.425 | 0.221 | 0.484 | 1.35 | 1.55 | 1.27 | 0.124 | 0.928
7 | ATCGAAAGGTCGGGAGGTGAGTATACAGAAAGGC | 2.88 | 2.4 | 0.589 | 2.36 | 0.968 | 3.64 | 2.22 | 2.42 | 0.864 | 1.44
8 | CGAACTAGGTCATTGAAAGGACAGTGAATAGTAA | 3.97 | 2.81 | 0.177 | 1.84 | 0.134 | 4.42 | 7.82 | 6.43 | 4.13 | 5.83
9 | TCTGCTAGGTCAGTTGGTCAGCTACCGAGCTGCC | 0.866 | 0.506 | -0.683 | -0.00907 | -0.0816 | 1.21 | 0.156 | 1.79 | 1.19 | 1.29
10 | CCTTACGGGTGACTGACAGGTTATAGCATTTGGA | 0.488 | 0.771 | -0.154 | 0.347 | -0.474 | 1.2 | 0.53 | 0.218 | 0.1 | -0.0326
11 | TCTTGTAGATTAAGCAGGTTAAGAAAGCCTGAGT | 0.514 | 0.349 | -0.181 | 0.403 | -0.31 | 0.868 | -0.488 | 1.37 | 2.84 | 2.08
12 | TCATATAGGTAAAAAGGTGAAAGTCCGTAAGTTA | 1.56 | 1.85 | 0.558 | 1.8 | 0.394 | 3.53 | 3.87 | 5.05 | 5.01 | 5.53
13 | CCTGCTAGGTCAATAGTCAGCTAAAGCAGCTCGC | 2.43 | 1.66 | -0.401 | 0.931 | 0.148 | 2.28 | 2.33 | 2.95 | 0.219 | 1.9
14 | AATACAGGGTCATCGTAGGCCAGAGTCCGCACAG | 7.16 | 6.35 | 2.6 | 4.52 | 1.21 | 5.96 | 6.83 | 5.83 | 2.39 | 4.51
15 | CGAACTAGGTCAGAACAGGACAGTCAAGGATGAT | 1.77 | 1.06 | 0.173 | 0.627 | -0.362 | 3.31 | 5.24 | 4.41 | 1.74 | 3.31
16 | ATCTCTAGGTAACAAGTCCAGTGAAAGAGAGGAC | 0.652 | 0.256 | 0.362 | 0.148 | 0.685 | 0.632 | 1.2 | 1.71 | 0.317 | 1.45
17 | TCTTGTAGATCAAGCACGTTAAGAAAGCCTGAGT | 0.465 | 0.232 | -0.171 | 0.106 | -0.495 | 0.484 | -0.254 | 1.12 | 2.5 | 1.97
18 | GTACCAAGCTGAATAGGTCGTTGATGAGTAGGCG | -0.533 | -0.288 | -0.35 | -0.237 | -1.03 | 0.192 | 0.271 | 0.0324 | -0.305 | -0.334
19 | GCTAGCAGGCGATTTGGGTCACTCAATGACGGGC | 0.0524 | -0.217 | -0.513 | -0.281 | -0.929 | 1.48 | 0.632 | 0.575 | -0.192 | 0.427
20 | CCTTACGGGTCACTGCCAGGTTATAGCATTTGGA | 5.22 | 3.93 | 0.268 | 3.17 | 0.0184 | 4.86 | 4.05 | 4.26 | 1.23 | 2.88
21 | CGTCCAAGGTCAATGCTAGGTCAATGAAAGCATT | 6.8 | 5.82 | 3.63 | 4.64 | 1.53 | 5.09 | 4.43 | 4.97 | 1.54 | 3.64
22 | CCTACTGGGCCAAAGGTCACTGATTCCAATGCTC | 4.23 | 4.62 | 2.37 | 4.72 | 0.63 | 6.39 | 12.2 | 10.6 | 10.2 | 11.6
23 | AGAACGAGGGCACTCTGAGTTGATAGCAGAGTAG | 0.473 | 0.561 | -0.613 | -0.0145 | -0.411 | 1.35 | 1.21 | 1.19 | -0.0176 | 0.277
